Reference: PubChem BioAssay
Calls of active or inactive are those of the source.

Tests used:
[1] = tested on: PRMT1 (protein arginine N-methyltransferase 1); assay: small molecules binding arginine methyltransferase PRMT1 – biochemical, small-molecule microarray, 635 nm fluorescence, primary screen (AID 1088); settings: higher = more signal;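 also: binding of Prmt1 protein to compounds spotted on small-molecule microarray slides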
[2] = growth effects on S. cerevisiae YJM789 – YJM789 clinical isolate, OD600, 24 h, basal, primary screen (AID 1089); settings: higher = more signal, called active from +8 up or from −8 down;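 also: growth of clinical yeast isolate S. cerevisiae YJM 789 seeded 1000 cells per well; test concentration not given here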
[3] = S. pombe growth modifiers, basal conditions – strain 972, OD600, 24 h, no modulator, primary screen (AID 1090);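 also: basal condition with compound alone and no growth modifier present; test concentration not given here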; settings: S. pombe 972 growth, higher = more signal, called active from +8 up or from −8 down
[4] = budding yeast growth modifiers under rapamycin – strain BY4716, OD600, 96 h, primary screen (AID 1091); also: test concentration not given here; settings: S. cerevisiae BY4716 + rapamycin, higher = more signal, called active from +8 up or from −8 down
[5] = target: Torsin-1A-interacting protein 2 (Homo sapiens) (UniProt Q8NFQ8); assay: small molecules binding lysate-expressed LULL1 – cell lysate, human LULL1 lysate, 635/667 nm fluorescence, primary screen (AID 1092); settings: small-molecule microarray, hLULL1 lysate binding, 635 nm fluorescence; higher = more signal;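 also: probe is lysate of COS7 cells overexpressing human LULL1; score merges per-feature 667 nm fluorescence with signal-to-noise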
[6] = optical density change of DRC41 E. coli – strain DRC41, OD650, 24 h, E. coli filamentation project, primary screen (AID 1093);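 also: MC1000 strain lacking acrAB efflux and sulA so SOS filamentation is blocked; test concentration not given here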; settings: E. coli DRC41 growth, higher = more signal, called active from +8 up or from −8 down
[7] = probe aLefty2 binding to arrayed compounds – biochemical, biotinylated probe, 635/667 nm fluorescence, primary screen (AID 1094); settings: small-molecule microarray, higher = more signal;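 also: score merges spot fluorescence near 667 nm with spot signal-to-noise ratio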
[8] = tested on: Noggin (protein binding on small-molecule microarray); assay: small molecules binding Noggin protein – biochemical, 635/667 nm fluorescence, primary screen (AID 1095); settings: 635 nm fluorescence, higher = more signal;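 also: score merges 667 nm feature fluorescence with signal to noise over triplicate slides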
[9] = target: Neurogenic locus notch homolog protein 3 (Homo sapiens) (UniProt Q9UM47); assay: small molecules binding NOTCH3 protein – biochemical, 635/667 nm fluorescence, primary screen (AID 1096); settings: small-molecule microarray, 635 nm fluorescence, higher = more signal
[10] = probe aEGFR binding to arrayed compounds – biochemical, biotinylated probe, 635/667 nm fluorescence, primary screen (AID 1097); settings: small-molecule microarray, higher = more signal;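 also: probe is a biotinylated anti-EGFR antibody binding compounds printed on slides; score combines fluorescence near 667 nm and signal to noise of each spot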

Torsin-1A-interacting protein 2 (Homo sapiens), sequence (Q8NFQ8 whole entry, looked up): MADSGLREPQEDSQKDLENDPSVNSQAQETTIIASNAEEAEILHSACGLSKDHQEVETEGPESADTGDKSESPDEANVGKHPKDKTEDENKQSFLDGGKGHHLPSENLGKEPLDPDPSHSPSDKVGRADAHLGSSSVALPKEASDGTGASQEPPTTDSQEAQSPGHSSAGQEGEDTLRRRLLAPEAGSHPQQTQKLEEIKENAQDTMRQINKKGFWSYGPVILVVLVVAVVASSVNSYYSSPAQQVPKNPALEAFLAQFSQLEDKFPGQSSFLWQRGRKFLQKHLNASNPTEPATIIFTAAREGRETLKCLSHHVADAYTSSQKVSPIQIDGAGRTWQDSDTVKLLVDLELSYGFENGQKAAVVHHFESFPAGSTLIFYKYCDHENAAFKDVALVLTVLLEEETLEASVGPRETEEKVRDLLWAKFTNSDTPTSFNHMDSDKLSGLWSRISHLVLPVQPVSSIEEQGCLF
Neurogenic locus notch homolog protein 3 (Homo sapiens), sequence (Q9UM47 whole entry, looked up): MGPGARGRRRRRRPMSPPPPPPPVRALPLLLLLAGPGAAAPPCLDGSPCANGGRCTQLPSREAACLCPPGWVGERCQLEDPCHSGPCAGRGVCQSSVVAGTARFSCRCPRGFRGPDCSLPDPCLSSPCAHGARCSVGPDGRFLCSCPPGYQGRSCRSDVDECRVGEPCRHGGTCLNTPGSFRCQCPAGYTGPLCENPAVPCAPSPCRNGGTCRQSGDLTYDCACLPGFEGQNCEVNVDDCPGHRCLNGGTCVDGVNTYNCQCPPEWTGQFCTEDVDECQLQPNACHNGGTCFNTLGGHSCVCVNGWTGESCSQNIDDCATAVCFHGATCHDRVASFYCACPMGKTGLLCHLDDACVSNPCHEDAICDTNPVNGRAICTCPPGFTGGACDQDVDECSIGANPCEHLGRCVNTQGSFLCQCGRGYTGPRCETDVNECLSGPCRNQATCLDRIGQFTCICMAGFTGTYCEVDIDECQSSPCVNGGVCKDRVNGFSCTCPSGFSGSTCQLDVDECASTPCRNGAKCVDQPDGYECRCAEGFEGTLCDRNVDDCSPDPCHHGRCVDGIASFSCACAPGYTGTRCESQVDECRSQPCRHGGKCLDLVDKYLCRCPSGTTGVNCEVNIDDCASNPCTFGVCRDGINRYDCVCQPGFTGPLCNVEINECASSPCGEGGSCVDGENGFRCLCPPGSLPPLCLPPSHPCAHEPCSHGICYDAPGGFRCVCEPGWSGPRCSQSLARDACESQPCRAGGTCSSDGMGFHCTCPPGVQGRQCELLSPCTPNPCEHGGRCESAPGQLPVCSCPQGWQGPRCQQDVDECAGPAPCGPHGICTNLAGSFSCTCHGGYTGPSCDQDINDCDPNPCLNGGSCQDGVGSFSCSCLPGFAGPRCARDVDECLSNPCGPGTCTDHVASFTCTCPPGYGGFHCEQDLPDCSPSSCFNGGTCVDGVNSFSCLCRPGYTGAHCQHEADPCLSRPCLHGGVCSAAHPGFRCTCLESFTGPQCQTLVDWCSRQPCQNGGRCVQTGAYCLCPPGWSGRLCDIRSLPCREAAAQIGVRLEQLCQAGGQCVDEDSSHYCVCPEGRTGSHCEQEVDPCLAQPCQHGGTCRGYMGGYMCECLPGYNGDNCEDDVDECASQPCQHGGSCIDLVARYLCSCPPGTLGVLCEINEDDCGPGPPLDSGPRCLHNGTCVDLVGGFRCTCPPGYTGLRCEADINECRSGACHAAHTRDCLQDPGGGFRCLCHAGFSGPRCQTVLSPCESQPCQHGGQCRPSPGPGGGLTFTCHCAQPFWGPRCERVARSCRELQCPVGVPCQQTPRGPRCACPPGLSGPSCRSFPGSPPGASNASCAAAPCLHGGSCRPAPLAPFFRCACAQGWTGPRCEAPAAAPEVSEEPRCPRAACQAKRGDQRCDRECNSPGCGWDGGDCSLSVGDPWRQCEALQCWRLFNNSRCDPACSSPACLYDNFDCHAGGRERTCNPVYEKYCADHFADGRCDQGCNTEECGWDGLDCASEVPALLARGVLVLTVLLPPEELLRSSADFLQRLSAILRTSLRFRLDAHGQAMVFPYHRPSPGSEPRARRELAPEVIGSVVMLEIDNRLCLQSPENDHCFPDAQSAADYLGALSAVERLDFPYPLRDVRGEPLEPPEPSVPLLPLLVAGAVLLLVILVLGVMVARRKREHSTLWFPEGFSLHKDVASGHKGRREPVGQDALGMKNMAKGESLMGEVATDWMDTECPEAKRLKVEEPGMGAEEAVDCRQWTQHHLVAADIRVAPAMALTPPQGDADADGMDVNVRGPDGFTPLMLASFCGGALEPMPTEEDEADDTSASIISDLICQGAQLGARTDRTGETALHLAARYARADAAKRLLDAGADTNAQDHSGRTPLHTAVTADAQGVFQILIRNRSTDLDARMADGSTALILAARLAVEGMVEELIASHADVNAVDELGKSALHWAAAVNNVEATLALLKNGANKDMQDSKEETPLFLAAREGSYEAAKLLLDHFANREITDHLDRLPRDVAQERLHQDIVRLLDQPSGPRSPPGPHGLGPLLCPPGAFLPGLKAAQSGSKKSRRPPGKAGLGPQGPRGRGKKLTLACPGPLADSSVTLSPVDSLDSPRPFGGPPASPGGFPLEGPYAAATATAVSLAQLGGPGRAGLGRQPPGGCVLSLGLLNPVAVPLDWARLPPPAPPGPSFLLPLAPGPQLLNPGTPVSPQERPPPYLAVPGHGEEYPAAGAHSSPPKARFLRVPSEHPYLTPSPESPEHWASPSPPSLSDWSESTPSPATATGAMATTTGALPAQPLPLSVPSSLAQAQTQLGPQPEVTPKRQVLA

SMILES | composite z-score [1] | z-score [2] | z-score [3] | z-score [4] | composite z-score [5] | z-score [6] | composite z-score [7] | composite z-score [8] | composite z-score [9] | composite z-score [10]
O=C(CS)NCCCCCCNC(=O)[C@@H]1C[C@@H]2C(=O)N[C@@H](Cc3ccccc3)C(=O)N2[C@@H]1c1ccc(O)cc1 | 1.53 | 0.205 (inactive) | 1.52 (inactive) | 1.99 (inactive) | 2.97 | 0.988 (inactive) | -0.0741 | 0.652 | 1.16 | -0.0271
NC(=O)NCC#Cc1ccc2c(c1)[C@]1(C(=O)N2)[C@H](C(=O)N2CCCCCCC2)[C@H]2C(=O)O[C@H](c3ccccc3)[C@H](c3ccccc3)N2[C@@H]1c1ccccc1OCCO | 1.54 | 0.305 (inactive) | -3.26 (inactive) | 1 (inactive) | 4.33 | 1.82 (inactive) | 1.65 | 1.36 | 1.05 | 1.3
O=C1O[C@H](c2ccccc2)[C@H](c2ccccc2)N2[C@H]1[C@@H](C(=O)Nc1nc3ccccc3s1)[C@]1(C(=O)Nc3ccc(C#CC4=CCCCC4)cc31)[C@H]2c1ccccc1OCCO | 1.56 | 2.17 (inactive) | 1.82 (inactive) | 4.5 (inactive) | 2.35 | -0.0227 (inactive) | -0.0778 | 1.53 | 1.1 | 0.0564
